# Assay results as given in PubChem BioAssay (NCATS).
# Results filed as inconclusive are left out. Where a call stands in place of a potency, no number is given. Active and inactive are the calls of the source. Calls come from the whole dose curve; as a rule, active = well fitted curve in the direction sought with a large enough effect; inconclusive = small, poorly fitted or top-dose-only effect, or another doubt; inactive = no such curve, though single readings can be large; an effect the other way counts as inactive or inconclusive.
# System: not listed separately
# Test: Primary qHTS for inhibitors of La Crosse Virus (LACV) - induced cell death in SH-SY5Y cells (AID 1508616);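 note: top concentration of the series differs between compounds; higher means more rescue of cells from virus-induced death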
# Details: SH-SY5Y LACV cytopathicity rescue, ATP luminescence, 6 d; series mostly up to 4.29 µM
# Summary of the method: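 SH-SY5Y cells (6000/well) plated 24 h, then given compounds by pin transfer and LACV at 0.01 MOI for 6 days at 37C. Viability measured by ATPLite luminescence, normalized to infected DMSO and uninfected DMSO.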
row,Compound,outcome
1,CCCc1c2oc(C(=O)O)cc(=O)c2cc2c(=O)cc(C(=O)O)n(CC)c12,inactive
2,CC1(C)O[C@@H]2C[C@H]3[C@@H]4C[C@H](F)C5=CC(=O)C=C[C@]5(C)[C@@]4(F)[C@@H](O)C[C@]3(C)[C@]2(C(=O)CO)O1,inactive
3,COC(=O)CCCCC(CCSS/C(CCO)=C(\C)N(C=O)Cc1cnc(C)nc1N)SC(C)=O (stereo not given),inactive
4,CN1CCCN=C1/C=C/c1cccs1,inactive
5,CC1(C)O[C@@H]2C[C@H]3[C@@H]4CCC5=CC(=O)C=C[C@]5(C)[C@@]4(F)[C@@H](O)C[C@]3(C)[C@]2(C(=O)CO)O1,inactive
6,COC(=O)c1cc(Cl)ccc1NS(=O)(=O)C(F)(F)F,inactive
7,NS(=O)(=O)c1cc2c(cc1Cl)CN(C1CCCCC1)C2=O,inactive
8,COC(=O)c1cc(Cl)c(NC(C)=O)cc1OC,inactive
9,CCOC(=O)NNc1nncc2ccccc12,inactive
10,CC[C@@]1(O)C(=O)OCc2c1cc1n(c2=O)Cc2c-1nc1ccccc1c2/C=N/OC(C)(C)C,inactive
11,Oc1ccccc1-c1nnco1,inactive
12,O=C(O)CCCC[P+](c1ccccc1)(c1ccccc1)c1ccccc1,inactive
13,C[C@@]12CCC[C@H]1[C@@H]1CC[C@H]3C[C@@H](O)CC[C@]3(C)[C@H]1CC2,inactive
14,CO/N=C(\C(=O)O)c1csc(NC(=O)CCl)n1,inactive
15,CN1CC(=O)N2[C@H](c3ccc4c(c3)OCO4)c3[nH]c4ccccc4c3C[C@@H]2C1=O,inactive
16,Oc1ccccc1,inactive
17,CCOC(=O)C(=O)CCc1ccccc1,inactive

row,Compound,outcome
1,CC(C)C(C)(C)C(C)(C)C(C)(C)S,inactive
2,CCOC(=O)C(O)c1ccccc1 (stereo not given),inactive
3,O=C1CCCc2c(O)cccc21,inactive
4,CN1N=C(C(N)=O)CCC1=O,inactive
5,COC(=O)/C=C\C(=O)OC,inactive
6,C[C@H]1C[C@H]2[C@@H]3CCC4=CC(=O)C=C[C@]4(C)[C@H]3C(=O)C[C@]2(C)[C@@]1(O)C(=O)CO,inactive
7,CC(=O)/C=C/C=C1/C2CCC(C2)C1(C)C (stereo not given),inactive
8,CN1CC[C@H](c2c(O)cc(O)c3c(=O)cc(-c4ccccc4Cl)oc23)[C@H](O)C1,inactive
9,O=c1[nH]c2ccccc2c(=O)n1CCCl,inactive
10,Cc1c(C)c2c(c(C)c1OC(=O)CCC(=O)OCCO)CC[C@@](C)(CCC[C@H](C)CCC[C@H](C)CCCC(C)C)O2,inactive
11,COc1ccc(CCC(C)=O)cc1,inactive
12,Nc1cc(C(F)(F)F)ccc1S,inactive
13,NCC(=O)O,inactive
14,O=C(O)[C@H](O)[C@@H](O)[C@H](O[C@@H]1O[C@H](CO)[C@H](O)[C@H](O)[C@H]1O)[C@H](O)CO,inactive
15,CCN(CC)CC(=O)Nc1c(C)cccc1C(=O)OC,inactive
16,CO[C@@]1(NC(=O)CSC[C@@H](N)C(=O)O)C(=O)N2C(C(=O)O)=C(CSc3nnnn3C)CS[C@@H]21,inactive

# Biological target: Calcium and integrin-binding protein 1 (Homo sapiens) (UniProt Q99828)
# Test: Primary qHTS for Identification of Calcium Integrin Binding Protein 1 (CIB1) Competitor (AID 1508620); note: potency is the fitted concentration of half-maximal effect
# Details: CIB1-GST / FITC-alphaIIb peptide fluorescence polarization; series mostly up to 114 µM
# Summary of the method: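 CIB1-GST (1 uM final) and compound incubated 15 min at room temperature before adding FITC-alphaIIb peptide tracer (100 nM final). Competition for binding read by fluorescence polarization (ex 480, em 540) after another 15 min at room temperature.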
# Sequence of Calcium and integrin-binding protein 1 (Homo sapiens) (Q99828 whole entry, looked up): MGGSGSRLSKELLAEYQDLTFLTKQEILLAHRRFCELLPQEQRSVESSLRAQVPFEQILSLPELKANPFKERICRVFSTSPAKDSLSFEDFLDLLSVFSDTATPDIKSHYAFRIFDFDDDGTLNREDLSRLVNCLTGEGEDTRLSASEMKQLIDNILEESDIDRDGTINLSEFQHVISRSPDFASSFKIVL
row,Compound,Potency
1,CCCc1c2oc(C(=O)O)cc(=O)c2cc2c(=O)cc(C(=O)O)n(CC)c12,inactive
2,CC1(C)O[C@@H]2C[C@H]3[C@@H]4C[C@H](F)C5=CC(=O)C=C[C@]5(C)[C@@]4(F)[C@@H](O)C[C@]3(C)[C@]2(C(=O)CO)O1,inactive
3,COC(=O)CCCCC(CCSS/C(CCO)=C(\C)N(C=O)Cc1cnc(C)nc1N)SC(C)=O (stereo not given),inactive
4,CN1CCCN=C1/C=C/c1cccs1,inactive
5,CC1(C)O[C@@H]2C[C@H]3[C@@H]4CCC5=CC(=O)C=C[C@]5(C)[C@@]4(F)[C@@H](O)C[C@]3(C)[C@]2(C(=O)CO)O1,inactive
6,COC(=O)c1cc(Cl)c(NC(C)=O)cc1OC,inactive
7,CCOC(=O)NNc1nncc2ccccc12,inactive
8,CC[C@@]1(O)C(=O)OCc2c1cc1n(c2=O)Cc2c-1nc1ccccc1c2/C=N/OC(C)(C)C,inactive
9,Oc1ccccc1-c1nnco1,inactive
10,C[C@@]12CCC[C@H]1[C@@H]1CC[C@H]3C[C@@H](O)CC[C@]3(C)[C@H]1CC2,inactive
11,CO/N=C(\C(=O)O)c1csc(NC(=O)CCl)n1,inactive
12,CN1CC(=O)N2[C@H](c3ccc4c(c3)OCO4)c3[nH]c4ccccc4c3C[C@@H]2C1=O,inactive
13,CCOC(=O)C(=O)CCc1ccccc1,inactive
14,CCOC(=O)C(O)c1ccccc1 (stereo not given),inactive
15,O=C1CCCc2c(O)cccc21,inactive
16,CN1N=C(C(N)=O)CCC1=O,inactive
17,COC(=O)/C=C\C(=O)OC,inactive
18,CCCCCCOC(=O)NC(=N)c1ccc(NCc2nc3cc(C(=O)N(CCC(=O)OCC)c4ccccn4)ccc3n2C)cc1,inactive
19,C[C@H]1C[C@H]2[C@@H]3CCC4=CC(=O)C=C[C@]4(C)[C@H]3C(=O)C[C@]2(C)[C@@]1(O)C(=O)CO,inactive
20,CC(=O)/C=C/C=C1/C2CCC(C2)C1(C)C (stereo not given),inactive
21,O=c1[nH]c2ccccc2c(=O)n1CCCl,inactive
22,COc1ccc(CCC(C)=O)cc1,inactive
23,O=C(O)C(=O)Nc1cccc(-c2nn[nH]n2)c1,inactive
24,Nc1cc(C(F)(F)F)ccc1S,28.2 µM (active)
25,O=C(O)[C@H](O)[C@@H](O)[C@H](O[C@@H]1O[C@H](CO)[C@H](O)[C@H](O)[C@H]1O)[C@H](O)CO,inactive
26,CCN(CC)CC(=O)Nc1c(C)cccc1C(=O)OC,inactive
27,CO[C@@]1(NC(=O)CSC[C@@H](N)C(=O)O)C(=O)N2C(C(=O)O)=C(CSc3nnnn3C)CS[C@@H]21,inactive
